# Experimental data reported in PubChem BioAssay (NCI).
# This is part of a sample that, as a whole, favours compounds with a hit. Of some 83,000 tested, about 20% had one in any assay.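 A percent growth of 40 corresponds to 60% growth inhibition; 0 means no net growth; -100 means all cells died. Active threshold: below 10.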 Unmarked numbers belong to inactive results. Active and inactive are the calls of the source.
# Experiments:
# Experiment in all cases: NCI-60 one-dose screen, 48 h (100 = growth as untreated, 0 = no growth, -100 = all killed)
# Details in all cases: 10 µM
# [1] = test system: RPMI-8226 leukemia
# [2] = test system: OVCAR-8 ovarian
# [3] = test system: OVCAR-5 ovarian
# [4] = test system: OVCAR-4 ovarian
# [5] = test system: SK-OV-3 ovarian
# [6] = test system: IGROV1 ovarian
# [7] = test system: OVCAR-3 ovarian
# [8] = test system: HS 578T breast
# [9] = test system: NCI/ADR-RES ovarian
# [10] = test system: T-47D breast
# [11] = test system: BT-549 breast
# [12] = test system: MDA-MB-435 melanoma
# [13] = test system: SW-620 colon
# [14] = test system: MCF7 breast
# [15] = test system: HCT-116 colon
# [16] = test system: HCC-2998 colon
# [17] = test system: KM12 colon
Compound,growth [1],growth [2],growth [3],growth [4],growth [5],growth [6],growth [7],growth [8],growth [9],growth [10],growth [11],growth [12],growth [13],growth [14],growth [15],growth [16],growth [17]
COc1cc(Nc2ccnc(NCCCNc3ccnc4cc(Cl)ccc34)n2)cc(OC)c1,-45.3% (active),3.57% (active),44.7%,2.29% (active),14.7%,27.2%,-58.3% (active),-53.1% (active),50.7%,-63.1% (active),19.7%,-81.9% (active),-43.3% (active),3.36% (active),-53.6% (active),-65% (active),47.1%
COc1ccc(/C=C2/CN(C(=O)c3ccccc3F)C/C(=C\c3ccc(OC)cc3)C2=O)cc1,-19% (active),19%,106%,61.3%,76.7%,30.6%,26.9%,38.9%,50.4%,62.7%,37%,-46.2% (active),-42.3% (active),8.16% (active),-62.6% (active),-73.1% (active),
O=C1/C(=C\c2ccc(Cl)cc2)CN(C(=S)Nc2ccccc2)C/C1=C\c1ccc(Cl)cc1,-29.8% (active),-5.17% (active),-74.1% (active),-26% (active),-42.3% (active),-72.9% (active),-87.6% (active),-23.1% (active),1.25% (active),-2.82% (active),-66.6% (active),-82.1% (active),-84.9% (active),-83.9% (active),-62.8% (active),-89% (active),
Cc1ccc(S(=O)(=O)OCCN(CCOS(=O)(=O)c2ccc(C)cc2)c2c[nH]c(=O)[nH]c2=O)cc1,100%,103%,102%,97.9%,100%,112%,120%,140%,112%,100%,112%,103%,110%,99.2%,108%,128%,116%
C#Cc1ccc(-n2c(/C=C/c3ccc(O)cc3)nc3ncccc3c2=O)cc1,46.9%,75.2%,97.4%,61%,45.5%,62.5%,4.59% (active),64%,55%,67.4%,74.9%,-45.5% (active),34.5%,10.5%,48.5%,93%,
COC(=O)C(C(C[N+](=O)[O-])c1ccccc1)=P(c1ccccc1)(c1ccccc1)c1ccccc1 (configuration not stated),-28.2% (active),93.4%,96.5%,98.3%,95.7%,66%,89.5%,110%,103%,83.9%,93%,49.5%,69.8%,30.2%,4.02% (active),101%,88.3%
N=C(N)c1ccc(-c2ccc(-c3cccs3)s2)s1,-46.6% (active),-47.2% (active),0.532% (active),-64.1% (active),74.2%,3.96% (active),-89.2% (active),-27.1% (active),-29.3% (active),70.2%,66.9%,-88.5% (active),-66.4% (active),-65% (active),-87% (active),-80.3% (active),
O=C1/C(=C\c2ccc(F)cc2)CN(C(=O)c2ccc([N+](=O)[O-])cc2)C/C1=C\c1ccc(F)cc1,-13.3% (active),19.5%,77.1%,50.5%,50.8%,33.9%,10.3%,-9.57% (active),24.3%,64.5%,5.36% (active),-30% (active),-58.4% (active),-9.52% (active),-72.7% (active),-79.1% (active),
C#Cc1ccc(-n2c(/C=C/c3ccc4ccccc4n3)nc3ncccc3c2=O)cc1,-27.7% (active),-16.4% (active),-4.33% (active),-62.4% (active),5.05% (active),-65.6% (active),-66.8% (active),11%,-6.13% (active),-51.9% (active),5.21% (active),-11.5% (active),-51% (active),6.42% (active),-25% (active),-75.3% (active),
CCOC(=O)N1C/C(=C/c2ccc(F)cc2)C(=O)/C(=C/c2ccc(F)cc2)C1,-29% (active),9.76% (active),24.2%,9.8% (active),12.7%,-34.1% (active),-29.2% (active),-10.5% (active),9.49% (active),30.5%,-44.3% (active),-47.4% (active),-66% (active),-45.9% (active),-83.9% (active),-80.9% (active),
COc1cc(Nc2ncnc(Nc3ccc4c(n3)NC(=O)C(C)(C)O4)n2)cc(OC)c1OC,20.6%,24.1%,29.3%,39.8%,-19.6% (active),-46.1% (active),35.9%,-20.4% (active),34.2%,34.5%,33.7%,16.6%,32.9%,21.9%,24.2%,79.1%,
COc1cc(NC(=O)CCSc2nc3ccc(C)cc3c(=O)n2Cc2ccccc2)cc(OC)c1OC,83.8%,29.9%,94.2%,-32.1% (active),30.2%,110%,67.9%,6.72% (active),83.8%,65.6%,95.5%,92.1%,84.5%,77.6%,35%,112%,
CSc1nn(-c2ccccc2)c2ncnc(Oc3ccc(C)cc3)c12,92.4%,50.7%,92.5%,9.15% (active),75.2%,92.7%,98.1%,85.9%,93.4%,83.4%,98%,102%,103%,97.7%,85.3%,99.4%,
COc1ccc(Cl)cc1-n1nnc(-c2nc3ccccc3[nH]2)c1N,53.9%,82.4%,96.2%,-79.9% (active),62.6%,85.5%,86.7%,43.3%,92.1%,67.5%,98.8%,88.6%,75.6%,94.3%,55.4%,93.4%,
CCOC(=O)N1C/C(=C/c2ccc(OC)cc2)C(=O)/C(=C/c2ccc(OC)cc2)C1,-14.8% (active),19.6%,95%,58%,26.9%,17.2%,0.817% (active),-15.8% (active),21.7%,43.7%,-12.8% (active),-33.4% (active),-38.7% (active),-5.59% (active),-82.8% (active),-92.5% (active),
CC(=O)O[C@]1(C)CC[C@H]2[C@H](CNCCc3ccc(Cl)cc3)C(=O)O[C@@H]2C2=C(C)C(=O)C[C@H]21,64.7%,93.1%,100%,87.4%,101%,97.5%,99.2%,150%,109%,92.3%,108%,88%,82%,68.4%,83.9%,94.6%,
CCC(=O)N1C/C(=C/c2ccc(Br)cc2)C(=O)/C(=C/c2ccc(Br)cc2)C1,-28.2% (active),-7.14% (active),-22.8% (active),-0.254% (active),-30.6% (active),-67.6% (active),-62.6% (active),9.3% (active),10.2%,13%,-48.4% (active),-63% (active),-64.2% (active),-16.1% (active),-88.4% (active),-85.9% (active),
COc1ccc(-c2nc(-c3nc4cc(Cl)c(F)cc4[nH]3)c3ccccn23)cc1,8.97% (active),40.5%,98%,57.6%,105%,74.6%,81.3%,133%,60.2%,39.7%,91%,64.4%,71.6%,58.1%,71.4%,72.2%,
Cc1ccc(C(=O)N2C/C(=C/c3ccccc3)C(=O)/C(=C/c3ccccc3)C2)cc1,-23.1% (active),48.7%,105%,75.3%,78.9%,69.1%,57.9%,9.99% (active),66.1%,61.8%,49.2%,-14.1% (active),15.8%,7.53% (active),-55.5% (active),-48% (active),
